Test results as given in ChEMBL document CHEMBL4808148, “HDAC6 screening dataset using tau-based substrate in an enzymatic assay yields selective inhibitors and activators” (2021).
The campaign covered roughly 5,600 compounds. About 150 (2.7%) showed an effect of 50% or more. The entries come from a sample that favours strong results as a whole.

molecular target: T1, Protein deacetylase HDAC6 (Homo sapiens) (UniProt Q9UBN7); details: at 10 µM
T1 sequence (whole entry): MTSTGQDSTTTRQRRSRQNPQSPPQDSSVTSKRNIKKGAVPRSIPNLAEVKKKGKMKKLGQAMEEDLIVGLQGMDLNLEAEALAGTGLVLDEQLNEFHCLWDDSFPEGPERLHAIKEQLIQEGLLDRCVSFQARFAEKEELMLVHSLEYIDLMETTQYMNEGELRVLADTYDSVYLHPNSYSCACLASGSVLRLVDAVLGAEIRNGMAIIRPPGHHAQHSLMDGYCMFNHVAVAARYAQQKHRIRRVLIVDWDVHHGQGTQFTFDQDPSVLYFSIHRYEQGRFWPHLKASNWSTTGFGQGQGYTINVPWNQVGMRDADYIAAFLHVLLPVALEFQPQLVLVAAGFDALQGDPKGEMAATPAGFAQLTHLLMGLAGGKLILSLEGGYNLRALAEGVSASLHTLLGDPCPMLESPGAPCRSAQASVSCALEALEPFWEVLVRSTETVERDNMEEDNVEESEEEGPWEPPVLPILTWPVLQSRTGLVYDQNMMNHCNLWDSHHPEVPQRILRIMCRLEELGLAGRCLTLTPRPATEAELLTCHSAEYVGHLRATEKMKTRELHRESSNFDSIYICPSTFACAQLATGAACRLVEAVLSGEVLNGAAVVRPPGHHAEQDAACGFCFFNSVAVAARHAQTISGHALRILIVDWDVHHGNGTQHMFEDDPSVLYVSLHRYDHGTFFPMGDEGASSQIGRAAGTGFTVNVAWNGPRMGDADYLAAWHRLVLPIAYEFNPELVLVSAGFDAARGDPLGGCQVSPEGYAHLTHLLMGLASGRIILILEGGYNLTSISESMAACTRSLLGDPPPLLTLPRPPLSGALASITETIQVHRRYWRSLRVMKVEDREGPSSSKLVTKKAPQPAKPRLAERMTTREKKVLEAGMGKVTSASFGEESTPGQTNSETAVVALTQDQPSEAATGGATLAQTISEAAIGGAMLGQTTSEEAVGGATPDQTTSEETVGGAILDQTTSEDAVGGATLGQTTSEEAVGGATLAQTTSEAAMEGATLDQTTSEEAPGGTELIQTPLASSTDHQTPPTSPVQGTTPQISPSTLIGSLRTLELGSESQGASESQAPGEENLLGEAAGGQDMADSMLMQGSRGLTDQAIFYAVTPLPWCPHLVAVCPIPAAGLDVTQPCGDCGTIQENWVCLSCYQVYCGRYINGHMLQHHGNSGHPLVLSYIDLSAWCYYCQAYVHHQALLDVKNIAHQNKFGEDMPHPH

Row | SMILES | inhibition [%]
1 | O=c1oc2cc(O)ccc2s1 | -3.98
2 | NCC(=O)N1C[C@H](NC(=O)c2ccccc2)C[C@H]1C(=O)O | -0.8
3 | N#C/C(=C\c1cn(-c2ccccc2)c2ccccc12)C(=O)O | -2.69
4 | O=C1N=C(NCc2cccs2)S/C1=C\c1ccc2ncccc2c1 | 13.2
5 | CSc1nc(-c2ccc(F)cc2)c(-c2ccnc(NC(C)c3ccccc3)c2)[nH]1 (configuration not stated) | -0.06
6 | COCCOc1ccc(N2CCN(CCn3ncc4c3nc(N)n3nc(-c5ccco5)nc43)CC2)cc1 | 4.38
7 | Cc1ccc(C(=O)Cn2c3c(sc2=N)CCCC3)cc1 | 85.8
8 | O=C(O)C(O)C(O)C(O)C(O)CO (configuration not stated) | -3.09
9 | CCOC(=O)c1ccc(N2NC(=O)/C(=C/c3ccc([N+](=O)[O-])o3)C2=O)cc1 | 3.77
10 | O=C(CC(c1ccccc1)c1ccccc1)N1CCN(C(c2ccccc2)c2ccccc2)CC1 | -2.23
11 | COc1ccc(C(=O)c2ccccc2O)c(O)c1 | 6.28
12 | CN(C)Cc1ccc(S(=O)(=O)n2ccc(/C=C/C(=O)NO)c2)cc1 | 97.8
13 | CO[C@H]1/C=C/O[C@@]2(C)Oc3c(C)c(O)c4c(O)c(cc(O)c4c3C2=O)NC(=O)/C(C)=C\C=C\C(C)[C@H](O)[C@@H](C)[C@@H](O)[C@@H](C)[C@H](OC(C)=O)[C@@H]1C (some centres not stated) | 1.34
14 | COc1cc2c(c(OC)c1OC)-c1c(cc3c(c1OC)OCO3)C[C@@H](C)[C@@H](C)C2 | -5.94
15 | N#Cc1c(N)nc(SCc2csc(-c3ccc(Cl)cc3)n2)c(C#N)c1-c1ccc(OCCO)cc1 | 2.06
16 | C=CC(C)(O)CCC=C(C)C (configuration not stated) | 1.97
17 | O=C(/C=C/c1ccc(O)c(O)c1)O[C@H](Cc1ccc(O)c(O)c1)C(=O)O | 3.24
18 | COc1cc2nc(N3CCN(C(=O)COc4c(OC)cccc4C(C)C)CC3)nc(N)c2cc1OC | 4.56
19 | O=C(O)COc1cccc(CN(Cc2ccc(-n3cccn3)cc2)S(=O)(=O)c2cccnc2)c1 | 0.4
20 | O=C(O)Cc1cc2ccccc2nc1C(=O)O | 6.45
21 | Nc1ccc(S(N)(=O)=O)cc1 | -5.55
22 | Fc1ccc2c(CCNCc3cccc(OCC(F)(F)C(F)F)c3)c[nH]c2c1 | 4.2
